Screening results: PubChem BioAssay, several laboratories
BCLXL inh: blocks human Bcl-xL binding to Bim BH3 peptide; Q07817; GST-Bcl-xL / FITC-Bim BH3 peptide fluorescence polarization; inhibition, % at 10.9 µM; 320,000 tested, 0.7% active;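 active means inhibition above the mean of all tested compounds plus 3 SD, cutoff set per campaign, cut at about 30% in these data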;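 further: inhibitors lower millipolarization by displacing the labeled peptide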
Target sequence (Q07817 whole entry, looked up): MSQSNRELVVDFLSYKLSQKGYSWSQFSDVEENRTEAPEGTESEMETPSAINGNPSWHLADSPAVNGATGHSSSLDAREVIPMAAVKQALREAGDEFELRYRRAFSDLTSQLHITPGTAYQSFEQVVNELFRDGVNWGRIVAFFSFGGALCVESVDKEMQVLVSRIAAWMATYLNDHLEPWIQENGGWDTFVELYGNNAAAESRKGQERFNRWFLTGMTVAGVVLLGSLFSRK
GLD-1 TGE inh: GLD-1-TGE RNA interaction inhibition (C. elegans). purified GLD-1 + fluorescein TGE RNA, fluorescence polarization. inhibition, % at 5.96 µM. 320,000 tested, 0.44% active. Q17339;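 active means percent inhibition above a per-plate cutoff, the plate mean of test compounds plus 3 SD, cut at about 30% in these data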
Bim-Mcl-1: disrupts Bim peptide binding to human Mcl-1; 190,000 tested, 0.1% active; Q07820; Bead-based flow cytometry, Bim peptide-Mcl-1 binding; inhibition, % at 10 µM; AID 1009; in the data active means inhibition above about 40%
Target sequence (Q07820 whole entry, looked up): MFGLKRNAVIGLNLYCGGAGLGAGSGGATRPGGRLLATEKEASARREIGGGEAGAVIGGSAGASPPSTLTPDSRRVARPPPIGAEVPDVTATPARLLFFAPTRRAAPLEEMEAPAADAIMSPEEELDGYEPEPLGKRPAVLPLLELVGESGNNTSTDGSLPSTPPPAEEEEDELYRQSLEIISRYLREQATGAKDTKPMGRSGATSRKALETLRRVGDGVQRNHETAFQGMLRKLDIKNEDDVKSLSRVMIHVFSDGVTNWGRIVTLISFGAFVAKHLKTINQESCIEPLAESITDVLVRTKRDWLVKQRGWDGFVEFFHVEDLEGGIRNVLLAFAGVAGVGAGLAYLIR
MCL1 BIM primary: inhibitors of human MCL1 binding to BIM-BH3 peptide. inhibition, % at 10.9 µM. 320,000 tested, 0.68% active. GST-MCL1 / FITC-Bim-BH3 fluorescence polarization. AID 2057. Q07820;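 active means inhibition above the mean inhibition of all tested compounds plus 3 SD, set per campaign, cut at about 40% in these data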;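 further: higher means more loss of mP so more displacement of Bim peptide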
Mcl1-Bid inh: Mcl-1/Bid interaction inhibition | inhibition, % at 21.7 µM | Q07820 | 220,000 tested, 0.97% active | TR-FRET Mcl-1/Bid-Dy647 peptide binding, 1536-well;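 active means compounds that cut the binding signal by more than half at the single screening dose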;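 further: His-tagged Mcl-1 with europium anti-His antibody binding Bid BH3 peptide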
Mcl1-Noxa inh: Mcl-1/Noxa interaction inhibition. Q07820. TR-FRET Mcl-1/Noxa peptide binding, 2 h. inhibition, % at 21.7 µM. 220,000 tested, 1.5% active;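 active means compounds that cut the protein-peptide binding signal by more than 50% relative to plate controls in a single-dose test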;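 further: His-tagged Mcl-1 with rhodamine Noxa BH3 peptide and terbium anti-His antibody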
Numbers stand for hits; - = inactive; . = no result shown. Compounds with a hit are over-represented: about 2.3% of the library has one in this group of screens.

SMILES	BCLXL inh	GLD-1 TGE inh	Bim-Mcl-1	MCL1 BIM primary	Mcl1-Bid inh	Mcl1-Noxa inh
Cc1ccc(C(=O)OCc2nc3ccsc3c(=O)[nH]2)o1	-	-	.	-	.	.
Cc1sc(NC(=O)c2ccco2)c(CN2CCCCC2)c1C	38	-	-	-	-	-
Cc1ccc(C)c(NC(=O)C2CCCN2/C=C/C(=O)C(F)(F)F)c1 (stereo unspecified)	-	-	-	-	72	-
CCOC(=O)C1=C(C)N(C)C(=O)NC1c1cc2c(cc1[N+](=O)[O-])OCO2 (stereo unspecified)	-	-	-	-	-	51
CCCN1CCC(NC(=O)Cc2ccccc2OC)CC1	-	-	.	-	.	.
CC(=O)c1sc(-c2ccc(Cl)cc2)cc1N	-	-	.	-	56	-
CS(=O)(=O)N1CCN(Cc2ccccc2C(F)(F)F)CC1	-	-	-	-	-	-
Oc1cc2ccccc2cc1-c1n[nH]c(=S)o1	-	-	-	-	57	-
COc1ccc(CNC(=O)C2CC(C)=CCC2C(=O)O)cc1 (stereo unspecified)	-	-	.	-	.	.
Cc1ccc(-n2nc(-c3ccco3)cc2C(=O)O)c(C)c1	.	.	-	.	-	78.6
CCSc1ncc(/C=N/Nc2ccc([N+](=O)[O-])cc2)n1C	-	-	-	-	-	80
Cc1nc2cc(N3CCCCC3)c(NC(=O)c3ccncc3)cc2c(=O)n1Cc1ccc(Cl)cc1	-	-	-	-	57	-
CCc1c(C)sc2nc3c(C(=O)N4CCOCC4)cc(C(=O)c4cc(F)ccc4O)cn3c(=O)c12	-	-	-	-	-	-
CSc1ccc(C2Nc3cccc4cccc(c34)N2)cc1	-	-	.	-	.	.
CCOC(=O)c1nn(-c2ccccc2)c(C#N)c1N	-	-	41	-	-	-
COc1ccc(C(=O)Nc2nnc(SCC(=O)NCc3ccco3)s2)cc1OC	-	-	.	-	.	.
CCOC(=O)C1Cc2cc3c(cc2C1=O)CC(C(=O)OCC)C3=O (stereo unspecified)	.	.	-	.	-	-
CSc1nc(N(CCO)CCO)c2sc3nc(-c4ccco4)c4c(c3c2n1)CCC4	.	.	-	.	80	107
O=C(Cn1nc(C(=O)O)c2ccccc2c1=O)Nc1ccc2c(c1)C(=O)c1ccccc1C2=O	-	-	.	-	75.4	80.1
CCOc1ccccc1CNC(=O)CCCn1ccc2cc(S(=O)(=O)N3CCCC3)ccc21	-	-	.	-	.	.
CC(C)(C)c1ccc(OC(=O)CN2C(=O)C3C4CCC(C4)C3C2=O)cc1 (stereo unspecified)	-	-	-	-	-	-
Cn1c(-c2ccccc2)c(C(=O)CCl)c2ccccc21	.	.	-	.	-	70
CCOC(=O)C1CCCN(C(=O)c2ccc(S(=O)(=O)N3CCCC3)cc2)C1 (stereo unspecified)	-	-	.	-	.	.
CCOc1ncccc1C(=O)OCC(=O)N(CC(C)C)C1CCS(=O)(=O)C1 (stereo unspecified)	91	-	-	-	-	-
CCN(CC)c1ccc(/C=N/NC(=O)Cc2nnc(NC(=O)Nc3ccccc3)s2)cc1	-	-	-	-	-	73
SMILES	BCLXL inh	GLD-1 TGE inh	Bim-Mcl-1	MCL1 BIM primary	Mcl1-Bid inh	Mcl1-Noxa inh
COc1ccc2[nH]c(=O)c(CN(C(=O)C3CCCO3)c3ccc(C)c(C)c3)cc2c1 (stereo unspecified)	-	-	.	-	100	-
CC(=O)c1ccc2c(c1)C1C=CCC1C(C(=O)O)N2 (stereo unspecified)	.	.	-	.	-	74
O=C(NCc1ccc(F)cc1)c1cccc2c1C(=O)c1ccc(N3CCC(Cc4ccccc4)CC3)cc1S2(=O)=O	.	167.6	.	.	.	.
O=C(O)CCc1cc(I)c(Oc2ccc(O)c(I)c2)c(I)c1	.	.	.	.	-	68.7
Cc1cc(C(=O)OCC(=O)Nc2ccccc2C(F)(F)F)on1	.	-	.	.	.	.
COc1ccc(N2CCN(C(CNC(=O)c3ccco3)c3cccnc3)CC2)cc1 (stereo unspecified)	-	-	-	-	-	-
CCc1noc(C)c1C(=O)OC(C)C(=O)Nc1cc([N+](=O)[O-])ccc1OC (stereo unspecified)	-	-	.	-	.	.
CC1CCc2sc(C(=O)Nc3ccc(N4CCOCC4)cc3)cc2C1 (stereo unspecified)	-	-	-	-	-	52
O=C1N/C(=N/Nc2ccccc2)S/C1=C\c1ccccc1	-	-	-	-	-	97
COc1cc(C2Nc3cccc4cccc(c34)N2)ccc1O	-	-	.	-	.	.
Cc1nc2ccc(NC(=O)c3cc([N+](=O)[O-])cc([N+](=O)[O-])c3Cl)cc2s1	-	-	-	-	-	96
Cc1sccc1/C=N/NC(=O)c1cccc2ccccc12	-	-	-	-	-	91.9
COc1cc(NS(=O)(=O)c2ccc(NC(=S)NC(=O)c3sc4ccccc4c3Cl)cc2)ncn1	-	-	-	-	-	54.7
CCCCn1c(N)c(NCc2ccccc2OC)c(=O)[nH]c1=O	-	-	-	-	-	-
CC1(C)Cc2c(c(-c3ccccc3)[nH]c(=O)c2C#N)CS1	-	-	-	-	-	-
Cc1cc(O)c(C=O)c2c1C(=O)Oc1c(CO)c(O)c3c(c1O2)C(O)OC3=O (stereo unspecified)	48	-	-	103	-	53
COc1ccc(C(C)=O)cc1COC(=O)CCC(=O)c1cccs1	.	-	.	.	.	.
O=C1NN(c2cccc(Br)c2)C(=O)/C1=C/c1ccc(-c2cc([N+](=O)[O-])ccc2O)o1	-	-	.	-	98	101
N#Cc1nc(-c2ccc(OCc3ccc(Cl)cc3)cc2)oc1NCc1cccnc1	-	-	-	-	-	57
Cc1c(CCC(=O)O)c(=O)n2c([nH]c3ccccc32)c1C#N	-	-	-	-	-	-
COc1ccc(NCc2cc3cc(OC)ccc3[nH]c2=O)cc1	-	-	-	-	-	-
Cc1ccccc1-c1nnc(CN2CCC(C)CC2)o1	-	37	.	-	.	.
O=C(NC(=S)Nc1ccc(S(=O)(=O)Nc2nccs2)cc1)c1ccc(Br)o1	-	-	-	-	-	-
CCCOc1ccc(OCCCCNC(C)CC)cc1 (stereo unspecified)	-	-	-	-	60	-
O=C(Nc1nccs1)C1CC(=O)N(Cc2ccco2)C1 (stereo unspecified)	-	-	-	-	88	-
N#Cc1cc(NC(=O)c2ccc(F)cc2)c(=O)n2c1[nH]c1ccccc12	-	-	-	-	-	60.8
O=C(CN(C1CCCCC1)S(=O)(=O)c1ccccc1)N1CCCC1	-	-	-	-	-	-
COc1ccc(CCNC(=O)c2ccc(=O)[nH]n2)cc1OC	-	-	-	-	100.0	-
CC(C)(C)c1ccc(C(=O)Nc2cccc([N+](=O)[O-])c2)cc1	-	-	-	-	-	-
